This is one part of a sample in which hits are shown more often than they occur.
Pf Dd2 growth – qHTS Primary assay for Inhibitors of Plasmodium falciparum Dd2 growth in vitro; Potency, µM (top dose mostly 28.9 µM), usual class: inhibitors; P. falciparum Dd2 growth, SYBR Green, 72 h; 120,000 compounds, 4.3% hits; active means well fitted inhibition curve with a large enough effect; further: nearly all actives have a fitted effect of over 65% in size
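Infected erythrocytes (Dd2, 0.3% parasitemia, 2.5% hematocrit final) are added to compound in RPMI-1640/Albumax II medium, grown 72 h at 37C in low oxygen, then lysed with saponin/Triton-X containing SYBR Green and read by fluorescence.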
Of the large screens only hits and unclear results are named; the others gave an inactive call.

Cc1ccc(NC(=O)CN2C(=O)C(C)(C)c3ccccc32)cc1	none
O=C1COCC2(CN1)CN(Cc1ccc3c(c1)CCO3)C2	none
CC(C)NC(=O)c1ccc(Cn2ccn3nc4c(c3c2=O)CCCC4)cc1	none
O=C(Nc1cccc(-c2nc3ccccc3o2)c1)c1cc([N+](=O)[O-])ccc1N1CCOCC1	Pf Dd2 growth 8.9µM
Cn1cc(-c2ccncc2)cc1C(=O)NC1CCN(Cc2ccccc2)CC1	Pf Dd2 growth 5µM
Cn1cnc(CN2CCNc3cc(Nc4ccccc4)ncc3C2)c1	none
COc1ccc(-c2nnc3ccc(NC(C)C)nn23)nc1	none
CN1CCCN(CC(=O)N2C[C@H](NS(C)(=O)=O)[C@@H](C3CC3)C2)CC1	none
O=[S+]1([O-])NC2(CCCN(Cc3ccc(C(F)(F)F)cc3)C2)COc2ccccc21 (configuration not stated)	none
CCOC(=O)c1ccc(NC(=O)c2cnc3c(-c4ccc(F)cc4)c(C)nn3c2C)cc1	none
Cc1ccccc1-c1nn(-c2ccc(F)cc2F)cc1CN1CCC[C@@H]1C(N)=O	none
COC[C@H]1CCCN1Cc1nc(C2(O)CCN(C(=O)Nc3ccc(F)cc3)CC2)cs1	none
CN1CCC(Oc2nccnc2N2CCc3ccccc32)C1 (configuration not stated)	Pf Dd2 growth 2.8µM
O=C1OCC2(CCN(Cc3ccc(Cl)cc3)C2)N1Cc1ccccn1 (configuration not stated)	none
COc1ccc2[nH]c(C[C@@H]3C[C@@H](C(C)C)[C@H](CNC4CCN(C(C)=O)CC4)C=C3C)nc2n1	none
Cc1ccc(C(=O)NC2CCCN(c3cc(-c4ccc(F)cc4)[nH]n3)C2)cc1 (configuration not stated)	none
O=C1CCN(C(=O)c2cccs2)CCCC(CO)CCN1 (configuration not stated)	none
C=CCN1CCN(C(=O)CN2CC3CC(C2)[C@H]2CCCC(=O)N2C3)CC1 (some centres not stated)	none
CCNC(=O)Nc1ccc2c(c1)CN(Cc1ccccc1OC)C(=O)C(C)O2 (configuration not stated)	none
CN1C(=O)c2cccn2CC1CNC(=O)c1[nH]nc2c1COc1ccccc1-2 (configuration not stated)	Pf Dd2 growth 8.9µM
CC1(c2ccccc2)N(Cc2ncccn2)C(=O)OC12CCN(Cc1cccc(O)c1)CC2 (configuration not stated)	none
CN1C(=O)C(CC(=O)N2CC(n3cccn3)C2)(Cc2ccccc2)c2ccccc21 (configuration not stated)	none
O=C1NC2(CCN(Cc3cccnc3)CC2)COc2ccccc21	none
O=C(N[C@H]1[C@H]2CCO[C@H]2[C@@H]1N1CCCCC1)c1ccccc1-c1nn[nH]n1	none
COc1ccc(Nc2ccc3nnc(-c4ccccn4)n3n2)cc1	none
CN1CCCC(CNc2ncc(C(C)(C)C(=O)O)c(N3CCOCC3)n2)C1 (configuration not stated)	none
CCN1c2cc(C(=O)Nc3ccc(C)cc3)ccc2C(=O)N2CCCCCC21 (configuration not stated)	none
Cc1cc(C)c(NC(=O)CSc2nc(-c3ccc(F)cc3)nc3c2Cc2c(CO)cnc(C)c2O3)c(C)c1	none
COc1ccc(CC(=O)N2[C@@H]3CC[C@H]2CC(NC(=O)c2ccncc2)C3)cc1Cl (some centres not stated)	none
CN(C)C(=O)c1ccc(OC2CCN(C(=O)c3ccccc3)CC2)nc1	none
Cc1ccc(NC(=O)c2ncoc2-c2ccco2)cc1Cl	none
Cc1ccc(S(=O)(=O)c2nc(-c3ccccc3)oc2N2CCN(c3ccccc3)CC2)cc1	none
CCC1CCCCN1S(=O)(=O)c1ccc(C(=O)Nc2sc3c(c2C(=O)NC)CCC3)cc1 (configuration not stated)	Pf Dd2 growth 13µM
COc1ccc(Cc2nc3ccc(C(=O)NCCN4CCOCC4)cc3o2)cc1	none
Cn1c(CN2CCOC[C@H]2c2ncc(-c3ccc(Cl)s3)[nH]2)nc2ccccc21	Pf Dd2 growth 11.2µM
O=C(c1ccccc1F)N1CCC2(CC1)COc1ccccc1CN2	Pf Dd2 growth 1.12µM
COCC(=O)NC[C@H]1OC[C@@H](NCc2cccc(C#N)c2)[C@@H]1O	none
